# Data reported in paper PMC11574364.
# Experiments:
# Test in all cases: protein domain microarray probed with biotinylated miRNA; Domain array: 20 mM Tris-HCl pH 7.4, 200 mM KCl, 0.2 mM EDTA, 0.05% NP40, 2 ug/ul heparin, overnight 4 C. ORF array: PBS pH 7.0 with RNase inhibitor, 100 ng RNA; high values mean tight binding
# Details in all cases: ssRNA
# RBM19(1) = target: T1, RBM19(1) (Homo sapiens, UniProt Q9Y4C8)
# T1 sequence: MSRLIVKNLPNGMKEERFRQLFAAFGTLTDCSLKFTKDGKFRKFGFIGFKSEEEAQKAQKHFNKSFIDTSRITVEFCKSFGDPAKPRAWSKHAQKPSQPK
# FXR1(1-2) = FXR1(1-2) (Homo sapiens, UniProt P51114)
# Sequence of FXR1(1-2) (P51114 201-372): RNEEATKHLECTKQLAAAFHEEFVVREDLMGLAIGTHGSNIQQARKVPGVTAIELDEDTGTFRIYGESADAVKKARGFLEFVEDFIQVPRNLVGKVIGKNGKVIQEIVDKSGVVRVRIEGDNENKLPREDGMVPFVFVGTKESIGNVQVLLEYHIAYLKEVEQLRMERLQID
# SFRS12 = target: T2, SFRS12 (Homo sapiens, UniProt Q8WXA9)
# T2 sequence: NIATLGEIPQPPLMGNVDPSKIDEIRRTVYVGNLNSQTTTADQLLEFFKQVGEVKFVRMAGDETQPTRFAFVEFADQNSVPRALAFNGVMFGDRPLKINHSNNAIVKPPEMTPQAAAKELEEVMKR
# RBMXL3 = RBMXL3 (Homo sapiens, UniProt Q8N7X1)
# Sequence of RBMXL3 (Q8N7X1 1-110): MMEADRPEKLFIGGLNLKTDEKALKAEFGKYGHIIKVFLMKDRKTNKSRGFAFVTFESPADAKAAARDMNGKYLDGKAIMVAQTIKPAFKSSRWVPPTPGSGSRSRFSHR
# ROD1(3-4) = ROD1(3-4) (Homo sapiens, UniProt O95758)
# Sequence of ROD1(3-4) (O95758 340-552): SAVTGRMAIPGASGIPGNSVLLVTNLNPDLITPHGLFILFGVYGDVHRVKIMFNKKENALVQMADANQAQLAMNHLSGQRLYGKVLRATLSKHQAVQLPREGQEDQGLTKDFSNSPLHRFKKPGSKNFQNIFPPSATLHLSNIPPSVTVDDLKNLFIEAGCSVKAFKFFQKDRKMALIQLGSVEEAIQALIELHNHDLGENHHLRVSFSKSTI
# SFRS7 = target: T3, SFRS7 (Homo sapiens, UniProt Q16629)
# T3 sequence: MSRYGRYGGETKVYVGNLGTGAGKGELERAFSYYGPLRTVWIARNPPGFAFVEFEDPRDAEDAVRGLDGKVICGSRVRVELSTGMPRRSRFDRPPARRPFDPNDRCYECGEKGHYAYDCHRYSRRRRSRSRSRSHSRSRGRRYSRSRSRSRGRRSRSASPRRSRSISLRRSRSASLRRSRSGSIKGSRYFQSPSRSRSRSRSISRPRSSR
# snRNP 70 = snRNP 70 (Homo sapiens, UniProt P08621)
# Sequence of snRNP 70 (P08621 80-205): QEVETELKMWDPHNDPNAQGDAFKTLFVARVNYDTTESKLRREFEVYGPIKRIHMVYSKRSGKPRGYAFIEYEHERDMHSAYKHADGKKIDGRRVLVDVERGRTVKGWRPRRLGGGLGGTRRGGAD
# SRRP35 = SRRP35 (Homo sapiens, UniProt Q8WXF0)
# Sequence of SRRP35 (Q8WXF0 1-120): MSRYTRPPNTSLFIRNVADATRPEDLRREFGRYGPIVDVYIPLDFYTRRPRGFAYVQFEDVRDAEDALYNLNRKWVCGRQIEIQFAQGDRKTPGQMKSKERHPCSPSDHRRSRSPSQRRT
# RDBP = RDBP (Homo sapiens, UniProt P18615)
# Sequence of RDBP (P18615 240-355): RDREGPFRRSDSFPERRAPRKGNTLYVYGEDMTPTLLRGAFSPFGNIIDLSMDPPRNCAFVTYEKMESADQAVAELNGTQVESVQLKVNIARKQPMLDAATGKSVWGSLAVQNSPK
# STAU2(4) = target: T4, STAU2(4) (Homo sapiens, UniProt Q9NUL3)
# T4 sequence: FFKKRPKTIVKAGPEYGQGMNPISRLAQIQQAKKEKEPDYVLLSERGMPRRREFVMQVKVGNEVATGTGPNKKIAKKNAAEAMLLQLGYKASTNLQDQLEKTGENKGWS
# RBM11 = target: T5, RBM11 (Homo sapiens, UniProt P57052)
# T5 sequence: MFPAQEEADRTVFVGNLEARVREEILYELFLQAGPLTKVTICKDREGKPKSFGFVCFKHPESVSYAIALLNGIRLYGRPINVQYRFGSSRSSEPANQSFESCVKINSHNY
# RAVER1 = target: T6, RAVER1 (Homo sapiens, UniProt Q8IY67)
# T6 sequence: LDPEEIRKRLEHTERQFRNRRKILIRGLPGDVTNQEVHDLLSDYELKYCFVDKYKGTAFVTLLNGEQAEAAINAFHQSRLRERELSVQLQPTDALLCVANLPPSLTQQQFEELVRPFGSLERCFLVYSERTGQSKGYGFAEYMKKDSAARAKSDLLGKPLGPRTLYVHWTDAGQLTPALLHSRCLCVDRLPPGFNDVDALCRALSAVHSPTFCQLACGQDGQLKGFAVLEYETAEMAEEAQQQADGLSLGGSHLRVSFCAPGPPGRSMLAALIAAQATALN
# REXON = target: T7, REXON (Homo sapiens, UniProt Q96IC2)
# T7 sequence: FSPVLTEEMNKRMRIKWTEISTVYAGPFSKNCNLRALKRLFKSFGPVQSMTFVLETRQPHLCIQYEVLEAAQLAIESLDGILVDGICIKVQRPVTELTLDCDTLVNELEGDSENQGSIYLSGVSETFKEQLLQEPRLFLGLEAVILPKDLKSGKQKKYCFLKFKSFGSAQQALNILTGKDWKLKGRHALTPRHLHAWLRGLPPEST
# IGF2BP2(1-2) = IGF2BP2(1-2) (Homo sapiens, UniProt Q9Y6M1)
# Sequence of IGF2BP2(1-2) (Q9Y6M1 176-362): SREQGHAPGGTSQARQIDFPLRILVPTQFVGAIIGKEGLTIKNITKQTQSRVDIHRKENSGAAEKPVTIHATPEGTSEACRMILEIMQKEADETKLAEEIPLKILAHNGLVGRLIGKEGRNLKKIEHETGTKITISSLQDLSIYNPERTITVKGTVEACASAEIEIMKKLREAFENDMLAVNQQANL
# RBPMS = RBPMS (Homo sapiens, UniProt Q93062)
# Sequence of RBPMS (Q93062 1-125): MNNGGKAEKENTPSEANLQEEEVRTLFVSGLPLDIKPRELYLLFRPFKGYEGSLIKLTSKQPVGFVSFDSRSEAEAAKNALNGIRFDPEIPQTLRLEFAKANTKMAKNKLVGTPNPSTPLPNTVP
# TRA2B = target: T8, TRA2B (Homo sapiens, UniProt P62995)
# T8 sequence: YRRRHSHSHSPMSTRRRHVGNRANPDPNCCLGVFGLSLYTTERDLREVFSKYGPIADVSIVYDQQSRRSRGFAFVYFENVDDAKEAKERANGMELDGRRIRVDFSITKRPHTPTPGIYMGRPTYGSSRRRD
# PSPC1 = target: T9, PSPC1 (Homo sapiens, UniProt Q8WXF1)
# T9 sequence: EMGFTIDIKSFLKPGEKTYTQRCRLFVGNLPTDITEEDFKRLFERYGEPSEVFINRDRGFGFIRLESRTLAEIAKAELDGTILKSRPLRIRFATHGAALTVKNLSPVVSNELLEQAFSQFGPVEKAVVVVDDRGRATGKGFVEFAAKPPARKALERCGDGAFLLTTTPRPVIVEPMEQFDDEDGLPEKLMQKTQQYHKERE
# TDRD10 = target: T10, TDRD10 (Homo sapiens, UniProt Q5VZ19)
# T10 sequence: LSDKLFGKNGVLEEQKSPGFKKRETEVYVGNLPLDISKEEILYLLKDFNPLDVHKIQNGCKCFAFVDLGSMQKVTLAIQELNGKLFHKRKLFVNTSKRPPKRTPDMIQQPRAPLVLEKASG
# MASK-BP3 = target: T11, MASK-BP3 (Homo sapiens, UniProt Q8IWZ3)
# T11 sequence: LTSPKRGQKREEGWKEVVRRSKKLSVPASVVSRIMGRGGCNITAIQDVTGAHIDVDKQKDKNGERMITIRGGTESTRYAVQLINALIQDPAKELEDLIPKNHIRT
# TRA2A = target: T12, TRA2A (Homo sapiens, UniProt Q13595)
# T12 sequence: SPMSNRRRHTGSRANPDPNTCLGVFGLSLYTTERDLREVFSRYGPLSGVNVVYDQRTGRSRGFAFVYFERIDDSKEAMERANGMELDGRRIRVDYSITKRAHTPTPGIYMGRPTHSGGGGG
Sequence,binding signal (RBM19(1)) [fluorescence intensity],binding signal (FXR1(1-2)) [fluorescence intensity],binding signal (SFRS12) [fluorescence intensity],binding signal (RBMXL3) [fluorescence intensity],binding signal (ROD1(3-4)) [fluorescence intensity],binding signal (SFRS7) [fluorescence intensity],binding signal (snRNP 70) [fluorescence intensity],binding signal (SRRP35) [fluorescence intensity],binding signal (RDBP) [fluorescence intensity],binding signal (STAU2(4)) [fluorescence intensity],binding signal (RBM11) [fluorescence intensity],binding signal (RAVER1) [fluorescence intensity],binding signal (REXON) [fluorescence intensity],binding signal (IGF2BP2(1-2)) [fluorescence intensity],binding signal (RBPMS) [fluorescence intensity],binding signal (TRA2B) [fluorescence intensity],binding signal (PSPC1) [fluorescence intensity],binding signal (TDRD10) [fluorescence intensity],binding signal (MASK-BP3) [fluorescence intensity],binding signal (TRA2A) [fluorescence intensity]
UAGCUUAUCAGACUGAUGUUGA,37.3 ± 6.15,31.1 ± 0.919,30.2 ± 10.4,308 ± 16.9,94.4 ± 48.7,1190 ± 28.1,44 ± 10.4,54.02 ± 0.29,20.3 ± 0.262,–,–,–,–,–,–,–,–,–,–,–
UGAGGUAGUAGGUUGUGUGGUU,592 ± 96.6,436 ± 32.2,314 ± 21.7,1280 ± 38.3,569 ± 20.9,1968 ± 10.4,1170 ± 58.7,643.6 ± 5.9,78.9 ± 4.14,275.8 ± 2.53,26.6 ± 2.58,22.3 ± 5.17,198.5 ± 0.0919,31.4 ± 2.92,168 ± 4.32,748 ± 54,84.7 ± 9.68,210 ± 41.3,131 ± 1.63,341 ± 41.5
UGAGGUAGUAGGUUGUAUGGUU,519 ± 35.8,95 ± 11.4,264 ± 26.8,1320 ± 44.2,385 ± 82.6,2173 ± 16.3,1010 ± 40.3,570 ± 27.1,52.2 ± 3.22,168 ± 2.52,36.7 ± 5.74,26.62 ± 0.0495,102 ± 6.23,26.07 ± 0.24,145 ± 43.8,1050 ± 32.8,26.1 ± 0.75,161 ± 58.1,71.6 ± 1.19,311 ± 4.77
AGAGGUAGUAGGUUGCAUAGUU,400 ± 17.2,46.8 ± 0.523,364 ± 21,1850 ± 54,331 ± 55.6,2902 ± 20.8,899.9 ± 8.8,735 ± 23.2,47.7 ± 4.8,100.36 ± 0.0283,28 ± 4.14,–,106 ± 7.17,23 ± 1.49,754 ± 55.2,1220 ± 41.8,38.8 ± 3.2,85.7 ± 8.76,50.1 ± 3.32,230 ± 12.5
UGAGGUAGUAGGUUGUAUAGUU,132 ± 21,34.3 ± 0.7,44.9 ± 2.62,500 ± 52.7,92.7 ± 10.2,896.5 ± 2.67,179 ± 52.5,206 ± 15.3,25 ± 1.67,31.34 ± 0.269,–,21.1 ± 4.28,30.1 ± 0.375,–,63.4 ± 5.39,97.2 ± 22.2,–,–,26.2 ± 1.21,25 ± 0.552
CAGUGCAAUGAUGAAAGGGCAU,249 ± 33.6,111.8 ± 0.544,243 ± 4.09,1130 ± 24.3,241 ± 7.52,2185 ± 2.91,453 ± 34.9,882 ± 24.2,43.1 ± 3.73,92.53 ± 0.0283,25.7 ± 8.53,–,88.4 ± 1.34,24.1 ± 3.02,844 ± 72.7,656 ± 15.9,–,33.1 ± 2.64,42.16 ± 0.219,126 ± 1.75
